High-throughput results from PubChem.
HepG2 tox = counter-screen for TGF-b inhibitors: cytotoxicity in HepG2 cells | AID 588856 | HepG2 CAGA-GFP viability, ATP luminescence, 18 h | Potency, µM (highest dose often 46.1 µM), without a hit: at the top dose activity change, negative = cytotoxicity, actives largely listed as cytotoxic | 0.76% of 410,000 active
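HepG2 CAGA-GFP cells (1000/well, DMEM with 1% FBS) received compound, then TGF-beta at 500 pg/mL final, and were incubated 18 hours at 37 degrees C. Viability was read by CellTiter-Glo luminescence. Media-only wells were set as complete cell-killing and DMSO as no toxicity.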
Nrf2 ARE act = activators of Nrf2 (ARE) signaling; Potency, µM (titrated, usually from 46.1 µM), for inactives: at the top dose activation, usual class: activators; AREc32 ARE-luciferase reporter (MCF7-derived line), luminescence, 24 h; 0.31% of 410,000 active; AID 624171; further: % of control where 0% means no effect; nearly all actives have a fitted effect of over 65% in size
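Luminescent ARE reporter assay in AREc32_Fluc cells: overnight plating at 37 deg C, 24 hr compound incubation, Steady-Glo added, 30 min RT before reading.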
TGFb SMAD3 inh = TGF-b pathway inhibition. HepG2 CAGA-GFP TGF-b/SMAD3 reporter, GFP fluorescence, 18 h; TGF-beta stimulated, 500 pg/mL final. Potency, µM (series often up to 46.1 µM), for the others: top-dose activity, negative = inhibition, hits mostly inhibitors. 1.2% of 410,000 active. AID 588855; further: on the % scale 0 is the no-effect control and ±100 the full control effect; nearly all actives have a fitted effect of over 65% in size
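Using HEPG2 CAGA-GFP reporter cells at 1000 cells/well, we pinned test compounds, stimulated with recombinant TGF-beta (500 pg/mL final) and measured total well GFP after 18 h.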
A549 tox-1 = A549 cytotoxicity, counter-screen for Nrf2 inhibitors; A549 ARE-Fluc cells, CellTiter-Fluor viability, 18-24 h; Potency, µM (doses to about 46 µM), inactives show at the top dose activity change, negative = cytotoxicity, hits mostly inhibitors; 0.16% of 390,000 active; further: on the % scale 0 is the no-effect control and ±100 the full control effect
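A549 ARE-Fluc cells in 5% FBS OPTI-MEM, 5000 cells/well, rested 2 h then exposed to compounds in concentration-response for 18-24 h at 37 °C. Viability by CellTiter-Fluor fluorescence (Ex 405/Em 525) after 30 min; luciferase luminescence (BugLite, 15 min, RT) read afterwards.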
Nrf2 block = inhibitors of Nrf2 signaling; A549 ARE-Fluc reporter, luciferase luminescence, 18-24 h; Potency, µM (titrated, usually from 46 µM), inactives show at the top dose activity change, negative = inhibition, actives largely listed as inhibitors; 2.1% of 360,000 active; further: on the % scale 0 is the no-effect control and ±100 the full control effect; nearly all actives have a fitted effect of over 60% in size
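A549 ARE_Fluc cells, 5000/well, 5% FBS OPTI-MEM; compounds in dose-response, 18-24 h at 37 °C/5% CO2; CellTiter-Fluor viability read (Ex 405/Em 525), then BugLite luciferase luminescence = Nrf2 activity.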
FLuc counter 3 = blocks purified firefly luciferase in Nrf2 counterscreen. Potency, µM (titrated, usually from 57.5 µM), without a hit: at the highest dose activity change, negative = inhibition, usual class: inhibitors. 4% of 1,400 active. purified firefly luciferase, luminescence inhibition. shares compounds with Nrf2 block; further: on the % scale 0 is the no-effect control and ±100 the full control effect; nearly all actives have a fitted effect of over 65% in size
Target sequence (P08659 whole entry, looked up): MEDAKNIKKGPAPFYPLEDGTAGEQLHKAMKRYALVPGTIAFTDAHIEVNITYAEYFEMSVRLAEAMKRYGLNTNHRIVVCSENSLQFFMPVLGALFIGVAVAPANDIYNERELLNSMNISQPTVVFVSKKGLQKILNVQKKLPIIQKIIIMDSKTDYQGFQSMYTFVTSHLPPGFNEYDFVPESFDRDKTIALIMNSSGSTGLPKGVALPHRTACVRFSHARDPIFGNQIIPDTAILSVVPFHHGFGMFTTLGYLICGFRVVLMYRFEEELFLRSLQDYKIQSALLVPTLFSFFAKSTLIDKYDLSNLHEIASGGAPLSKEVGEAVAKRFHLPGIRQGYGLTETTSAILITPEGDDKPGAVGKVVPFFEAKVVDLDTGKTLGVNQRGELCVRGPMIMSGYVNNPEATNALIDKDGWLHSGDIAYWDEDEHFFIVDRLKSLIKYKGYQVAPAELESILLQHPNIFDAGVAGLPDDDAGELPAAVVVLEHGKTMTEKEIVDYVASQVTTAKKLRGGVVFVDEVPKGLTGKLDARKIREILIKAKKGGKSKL
A549 tox-2 = A549 cytotoxicity, Nrf2 inhibitor counterscreen; shares compounds with Nrf2 block; AID 720523; A549 ARE-Fluc cells, cytotoxicity counterscreen; 2% of 1,400 active; Potency, µM (series often up to 46.1 µM), for inactives: top-dose activity change, negative = cytotoxicity, most hits filed as inhibitors;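 further: cells exposed to compounds for 18 to 24 hours; on the % scale 0 is the no-effect control and ±100 the full control effect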
ARE-Fluc inh = confirmation of Nrf2 inhibitors in A549 ARE reporter cells; shares compounds with Nrf2 block; A549 ARE-firefly luciferase reporter, luminescence; Potency, µM (highest dose often 46.1 µM), without a hit: at the top dose activity change, negative = inhibition, most hits filed as inhibitors; 74% of 1,400 active; AID 720524; further: on the % scale 0 is the no-effect control and ±100 the full control effect; nearly all actives have a fitted effect of over 65% in size
Numbers without * were called inactive. This is a sample that favours compounds with a hit; in the whole collection about 3.6% have one here. The call rests on the fitted dose curve; in most records, active means well fitted curve in the direction sought with a large enough effect; inconclusive means small, poorly fitted or top-dose-only effect, or another doubt; inactive means no such curve, though single readings can be large; an effect the other way counts as inactive or inconclusive. Potency means the concentration at half of the fitted maximal effect.

Results for CC1=CC(O)C(O)C2(C)C1CC1OC(=O)C(O)C3C(C)C(O)C4(O)OCC13C42 (stereo not given) ?
HepG2 tox: -12%; Nrf2 ARE act: 0%; TGFb SMAD3 inh: inconclusive; A549 tox-1: -20%; Nrf2 block: 2.9µM*; FLuc counter 3: -2%; A549 tox-2: -24%; ARE-Fluc inh: 5.2µM*

What do the screens show for `Cc1ccc2c(c1)C1CN(C)CCC1N2C(=O)c1cccs1` (stereo not given)?
HepG2 tox: 13%; Nrf2 ARE act: 5%; TGFb SMAD3 inh: 6%; A549 tox-1: -1%; Nrf2 block: 4%

How did CC(=O)OC1CC2(O)C3CCC4CC(O)CCC4(C)C3CCC2(C)C1C1=CC(=O)OC1 (stereo not given) do in these assays?
HepG2 tox: -44%; Nrf2 ARE act: -2%; TGFb SMAD3 inh: 2µM*; A549 tox-1: inconclusive; Nrf2 block: 0.065µM*; FLuc counter 3: 2%; A549 tox-2: inconclusive; ARE-Fluc inh: 0.058µM*

How did O=S1(=O)N(CCN2CC=C(c3c[nH]c4cc(F)ccc34)CC2)c2cccc3c2N1CCC3 do in these assays?
HepG2 tox: -45%; Nrf2 ARE act: 1%; TGFb SMAD3 inh: inconclusive; A549 tox-1: -16%; Nrf2 block: inconclusive

Results for CC(=O)OC1CC(OC2C(O)CC(OC3C(O)CC(OC4CCC5(C)C(CCC6C5CCC5(C)C(C7=CC(=O)OC7)C(O)CC65O)C4)OC3C)OC2C)OC(C)C1OC1OC(CO)C(O)C(O)C1O (stereo not given) ?
HepG2 tox: -67%; Nrf2 ARE act: -3%; TGFb SMAD3 inh: 2µM*; A549 tox-1: inconclusive; Nrf2 block: 0.33µM*; FLuc counter 3: 4%; A549 tox-2: inconclusive; ARE-Fluc inh: 0.29µM*

What do the screens show for `CC(=O)C1CCC2C3CCC4CC(O)CCC4(C)C3CCC12C#N` (stereo not given)?
HepG2 tox: -18%; Nrf2 ARE act: 0%; TGFb SMAD3 inh: -4%

Results for O=C(CCc1nnc2ccc(NCc3ccc(F)cc3)nn12)N1CCC2(CC1)OCCO2 ?
HepG2 tox: 5%; Nrf2 ARE act: 0%; TGFb SMAD3 inh: 12%; A549 tox-1: 3%; Nrf2 block: -1%

Results for C[C@H]1CCCC(=O)CCCCCc2cc(O)cc(O)c2C(=O)O1 ?
HepG2 tox: -6%; Nrf2 ARE act: -1%; TGFb SMAD3 inh: 3%; A549 tox-1: 0%; Nrf2 block: 1%

Results for CCOc1ccc(-c2c(C)n(-c3ccc(OCC)cc3)c3[n+]2CCCCC3)cc1 ?
HepG2 tox: -18%; Nrf2 ARE act: 7%; TGFb SMAD3 inh: 1µM*; A549 tox-1: -1%; Nrf2 block: 2.6µM*; FLuc counter 3: -1%; A549 tox-2: inconclusive; ARE-Fluc inh: 1.2µM*

How did COc1cc(C[C@@H](C)N)c(OC)cc1I do in these assays?
HepG2 tox: 11%; Nrf2 ARE act: 0%; TGFb SMAD3 inh: 20%; A549 tox-1: -23%; Nrf2 block: inconclusive; FLuc counter 3: 1%; A549 tox-2: -7%; ARE-Fluc inh: 0%

How did CC(=O)c1cccc(NC(=O)c2cc3c(s2)-c2c(C)cccc2OC3)c1 do in these assays?
HepG2 tox: -24%; Nrf2 ARE act: 3%; TGFb SMAD3 inh: -6%; A549 tox-1: -17%; Nrf2 block: 7.3µM*; FLuc counter 3: -14%; A549 tox-2: -22%; ARE-Fluc inh: 6.5µM*
